# Legend:
# Test in all cases: PBM binding z-score (relative to random genomic background probes); higher = stronger binding; sequences stand for … in GC…GCGATTGACAGCGTAGAATGAAGG
# [1] = tested on: RARb homodimer (NR concentration 270 nM)
# Procedure, shortened: (§1)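 Custom Agilent 4×180K protein-binding microarrays carried double-stranded probes, each with a 34-nt variable region. These regions held direct-repeat seeds, single-nucleotide variants, half-site ablations and random human genomic background sequences. Ligand-free nuclear receptor dimers were incubated on the arrays for 1 h, antibodies against each partner (one per run) detected binding, and scanned fluorescence was regression-normalized. Binding z-scores take the random background probes as reference.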
# [2] = tested on: RARg:RXRa (NR concentration 270 nM, RXRa partner concentration 90 nM)
# Procedure, shortened: as §1
# [3] = tested on: RARg homodimer (NR concentration 270 nM)
# Procedure, shortened: as §1
# [4] = tested on: RXRa DBDmut IVT, anti-RXR (DBD mutation: RXRa K156A/R161A, NR concentration 90 nM)
# Procedure, shortened: as §1
# [5] = tested on: RXRa homodimer (NR concentration 180 nM)
# Procedure, shortened: as §1
# [6] = tested on: THRa:RXRa (NR concentration 90 nM, RXRa partner concentration 90 nM)
# Procedure, shortened: as §1
# [7] = tested on: THRa homodimer (NR concentration 90 nM)
# Procedure, shortened: as §1
# [8] = tested on: VDR:RXRa (NR concentration 270 nM, RXRa partner concentration 90 nM)
# Procedure, shortened: as §1
# [9] = tested on: VDR homodimer (NR concentration 270 nM)
# Procedure, shortened: as §1
Sequence,PBM binding z-score [1],PBM binding z-score [2],PBM binding z-score [3],PBM binding z-score [4],PBM binding z-score [5],PBM binding z-score [6],PBM binding z-score [7],PBM binding z-score [8],PBM binding z-score [9]
TCTGCTAGGTCCACGATGGTCAGCTAATCTGCTA,-0.207,-0.213,-0.0544,0.651,-0.333,-0.32,-0.873,-0.304,-0.326
TCATATAGGTAATACAGGCGAAAGTCGGCATCTA,-0.403,0.375,0.171,1.23,0.623,-0.0703,-0.232,0.97,-0.187
ACTCGGAGGACAAAAGTCAGAGCTACGCCAGTGA,0.442,0.411,0.784,0.783,0.0563,0.186,-0.517,-0.553,-0.631
TCTTGAAGATCAAGCAGGTTAAGAAAGCCTGAGT,-0.113,-0.172,-0.516,0.456,0.318,0.216,-0.679,0.401,-0.115
CCTCGGAGGACAGAGGGTCAGAGCTGTCCGCTTT,2.47,2.45,2.4,-0.382,1.6,1.69,-0.314,0.544,-0.0777
TAGCCTAGGTCATTGGGGCAGTATAGTACGCATC,3.31,3.93,4.23,1.67,2.99,2.96,1.28,3.19,1.8
ACAGACAGGTGAGTGAAGGTAACTCATCTGGACG,-0.00809,0.205,0.564,-0.622,0.146,1.57,-0.651,-0.347,-0.803
TCATATAGGTAAAGGTGGAAGTCGAACGATATGA,0.0636,0.544,0.404,1.02,0.958,-0.14,-0.387,0.368,0.109
TCTTGTAGATCAGCAGGTTAGGAAAGCTGGCCAA,0.063,-0.177,-0.406,0.591,0.165,0.0538,-0.496,0.153,-0.206
CTACCGAGGTGAACAAGGTCGTTGATTACTATTC,2.25,2.19,1.74,1.74,2.4,3.6,2.43,6.42,3.13
ATATGTAGGTTATCTGGTCATTCAGTTTGCGCAT,1.34,1.39,1.15,1.08,1.46,0.737,0.562,2.12,1.07
ATCGAAAGGTCGACAAGGTGAGTATACACCGTTT,3.01,4.25,3.99,0.788,4.36,3.65,0.513,4.61,0.835
ATCTCTAGGTAAAGTTCAGTGAGAGATCGATAGA,2.43,1.84,2.47,1.21,1.06,1,0.0803,1.64,1.28
TGAAAGAGGTTAAAGATCAGGGAACGTGGCGTCG,1.1,2.9,1.68,0.56,4.19,1.63,-0.693,1.82,0.28
CCGACTGGGGCATATGGTTACCATAAGCCAGCCC,-0.243,-0.00585,0.046,-0.59,0.109,-1.07,-0.688,-0.695,-0.752
CATACAGGGTCAGCTAGGCCAAAGTAGGGACGGC,3.27,4.71,5.14,1.49,4.24,3.16,0.87,4.73,2.11
TGTCAAAGTTCAAAGGTAACGTTAGTATCCACAC,4.11,6.39,6.13,4.32,7.81,3.18,-0.0671,4.9,3.97
ATATGTAGGTTAAGGGACATTCAGGTTGGTTCGC,1.6,1.28,1.27,0.615,1.25,1.14,0.815,1.07,1.69
TGTAGTTGGTCACGGAGGTCACACACGACGGGTA,4.39,4.74,4.47,-0.214,4.76,3.6,2.44,5.47,2.45
ATCTCTTGGTAAAGTTCAGTGAAAGATCGATAGA,2.41,2.08,2.53,2.06,1.04,0.889,0.154,1.6,2.21
TGAGTGAGGTTAAAGATCAGGGAACGTGGCGTCG,1.06,2.51,1.37,1.05,4.01,2.43,0.575,1.66,0.834
TCAGACAGGTGAAGGTAACTCAAGTACGCAGTCG,0.996,0.573,0.747,1.54,1.13,1.68,0.516,1.12,0.389
AGAATGAGGTTATACGTAGATCAGGCAAGAAAGT,0.646,1.78,1.11,1.62,2.14,2.26,0.402,1.46,0.719
CCGACTGGGGCAAGGGTACCATAACGCACAGCCA,0.569,0.349,0.692,-1.52,0.269,-0.0335,-0.368,-0.346,-0.448
TCGAGTAGGTTACCAATGGGGCATGCAGCTTTCT,0.595,1.02,0.374,0.239,0.609,0.0319,-0.807,-0.0716,-0.473
ACAGACAGGTGAGTGAAGATAACTCAGCTGGACG,-0.405,0.185,0.475,-0.658,0.111,-0.344,-0.684,-0.413,-0.624

# From the supplement of paper PMC6555819
